Assay [1] in a line: NCI Yeast Anticancer Drug Screen. Data for the rad50 strain (AID 155).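 Further: 0% = growth of vehicle-only cultures of the same strain.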 The note with it: S. cerevisiae rad50 strain growth inhibition, active compounds read high. The essentials: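 Cells are treated with compound, grown, and their growth is then scored against vehicle-only cultures of the same repair-deficient yeast strain.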
A short description of assay [2]: NCI Yeast Anticancer Drug Screen. Data for the mec2-1 strain (AID 157). As to conditions: S. cerevisiae mec2-1 strain, active compounds read high. The essentials: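 Yeast mec2-1 mutant treated with compound. Readout: growth inhibition vs vehicle controls.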
The nature of assay [3]: NCI Yeast Anticancer Drug Screen. Data for the sgs1 mgt1 strain (AID 161).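 Further: 0% = growth of cultures given vehicle only.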 The note with it: S. cerevisiae sgs1 mgt1 strain, active compounds read high. The essentials:
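Genetically altered yeast, compound exposure, growth inhibition relative to vehicle.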

A short description of assay [4]: NCI Yeast Anticancer Drug Screen. Data for the cln2 rad14 strain (AID 165).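 Further: 0% = growth equal to vehicle treated cultures.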 As to conditions: S. cerevisiae cln2 rad14 strain, active compounds read high. In outline: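 cln2 rad14 yeast strain; compound exposure; growth inhibition read vs vehicle controls.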
Assay [5] can be described thus: NCI Yeast Anticancer Drug Screen. Data for the bub3 strain (AID 167). As to conditions: S. cerevisiae bub3 mutant strain, active compounds read high. In outline: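 Part of a panel of yeast mutants defective in DNA damage repair or cell cycle regulation. Each strain is grown with compound, and inhibition is calculated relative to solvent-treated cultures.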
The nature of assay [6]: NCI Yeast Anticancer Drug Screen. Data for the mlh1 rad18 strain (AID 175). The note with it: S. cerevisiae mlh1 rad18 strain growth inhibition, active compounds read high. In outline:
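Yeast w/ defined DNA-repair lesions; compound exposure; growth vs vehicle controls → % inhibition.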

[7] abbreviates: at 5.0 µM (retest, dose inferred, filed as 0.5).
[8] abbreviates: at 50.0 µM (retest, dose inferred, filed as 5.0).

In PubChem BioAssay (NCI) one finds growth inhibition data, which are given here for nine compounds.

Compounds without any hit were thinned out: in the full panel of roughly 79,000, 15% have a hit. Unmarked numbers belong to inactive results. Active and inactive are the calls of the source. No stated cut-off is given here; in the data, active means growth inhibition above about 70%; inactive means the rest.

For `C/C=C(\C)C(=O)OC1C2C(C)=CC(=O)C(O)C2(C)C2C3(O)OCC24C1OC(=O)C(O)C4C(C)C3O` (configuration not stated), the growth inhibition in assay [1] (setting [7]) is -2%; in assay [1] (setting [8]), 54%; in assay [1] (at 50.0 µM) it was 84.2% (active); in assay [2] (setting [7]), 15%; in assay [2] (setting [8]), 30%; in assay [2] (at 50.0 µM), 72.5% (active). Besides, the growth inhibition was 9% in assay [3] (setting [7]); 42% in assay [3] (setting [8]); 71.7% (active) in assay [3] (at 50.0 µM); 8% in assay [4] (setting [7]); 67% in assay [4] (setting [8]); 78.5% (active) in assay [4] (at 50.0 µM). The growth inhibition is -13% in assay [5] (setting [7]); 51% in assay [5] (setting [8]); 75.8% (active) in assay [5] (at 50.0 µM); -33% in assay [6] (setting [7]); 66% in assay [6] (setting [8]); 34.5% in assay [6] (at 50.0 µM).
With `CC(C)(C)CC(C)(C)c1ccc(Oc2ccc([N+](=O)[O-])cc2S(=O)(=O)O)cc1`, the growth inhibition in assay [1] (setting [7]) was -2%; in assay [1] (setting [8]), 21%; in assay [1] (at 50.0 µM), 14.8%; in assay [2] (setting [7]) it was -6%; in assay [2] (setting [8]), -1%; in assay [2] (at 50.0 µM) it was 0.05%. Besides, the growth inhibition in assay [3] (setting [7]) is -1%; in assay [3] (setting [8]), 32%; in assay [3] (at 50.0 µM) it was 64.5%; in assay [4] (setting [7]), 4%; in assay [4] (setting [8]), -4%; in assay [4] (at 50.0 µM), -23.4%. Further, the growth inhibition in assay [5] (setting [7]) is -2%; in assay [5] (setting [8]), -13%; in assay [5] (at 50.0 µM), 5.45%; in assay [6] (setting [7]), 5%; in assay [6] (setting [8]), 26%; in assay [6] (at 50.0 µM) it was 24.7%.
Take `O=C(Nc1ccc(-c2cn3ccccc3n2)cc1)c1cc(Br)ccc1O`: the growth inhibition was 4% in assay [1] (setting [7]); 15% in assay [1] (setting [8]); -21.6% in assay [1] (at 50.0 µM); 5% in assay [2] (setting [7]); 7% in assay [2] (setting [8]); -28.6% in assay [2] (at 50.0 µM). Also, the growth inhibition in assay [3] (setting [7]) was 12%; in assay [3] (setting [8]), 9%; in assay [3] (at 50.0 µM), -13.8%; in assay [4] (setting [7]), 33%; in assay [4] (setting [8]), -9%; in assay [4] (at 50.0 µM), 39.9%. The growth inhibition in assay [5] (setting [7]) is 5%; in assay [5] (setting [8]), 6%; in assay [5] (at 50.0 µM), -24.4%; in assay [6] (setting [7]), 5%; in assay [6] (setting [8]), 13%; in assay [6] (at 50.0 µM), -29.8%.
Take `Cc1c2cc[n+](C)cc2c(COC2OC(CO)C(O)C2O)c2c3ccccc3n(C)c12` (configuration not stated): the growth inhibition was 23% in assay [1] (setting [7]); 44% in assay [1] (setting [8]); 65% in assay [1] (at 50.0 µM); 10% in assay [2] (setting [7]); 10% in assay [2] (setting [8]); 23.6% in assay [2] (at 50.0 µM). In addition, the growth inhibition in assay [3] (setting [7]) was -12%; in assay [3] (setting [8]), 23%; in assay [3] (at 50.0 µM), 17.9%; in assay [4] (setting [7]), 19%; in assay [4] (setting [8]), 24%; in assay [4] (at 50.0 µM), 18.1%. Also, the growth inhibition in assay [5] (setting [7]) is 12%; in assay [5] (setting [8]), 14%; in assay [5] (at 50.0 µM), 28.1%; in assay [6] (setting [7]), 13%; in assay [6] (setting [8]) it was 14%; in assay [6] (at 50.0 µM), 23.2%.
As for `C#CC(=O)OCC#CCOC(=O)C#C`, the growth inhibition in assay [1] (setting [7]) is 3%; in assay [1] (setting [8]), 77% (active); in assay [1] (at 50.0 µM), 97.5% (active); in assay [2] (setting [7]) it was 0%; in assay [2] (setting [8]), 95% (active); in assay [2] (at 50.0 µM) it was 98.5% (active). Besides, the growth inhibition was -9% in assay [3] (setting [7]); 83% (active) in assay [3] (setting [8]); 78.2% (active) in assay [3] (at 50.0 µM); -7% in assay [4] (setting [7]); 15% in assay [4] (setting [8]); 49.2% in assay [4] (at 50.0 µM). Also, the growth inhibition in assay [5] (setting [7]) is 1%; in assay [5] (setting [8]), 76% (active); in assay [5] (at 50.0 µM), 92.2% (active); in assay [6] (setting [7]) it was 5%; in assay [6] (setting [8]) it was 96% (active); in assay [6] (at 50.0 µM) it was 96% (active).
As for `CC(C)c1ccc(/C=C(\NC(=O)c2ccccc2)c2nc3ccccc3[nH]2)cc1`, the growth inhibition in assay [1] (setting [7]) was -2%; in assay [1] (setting [8]), 60%; in assay [1] (at 50.0 µM), 71.2% (active); in assay [2] (setting [7]) it was -27%; in assay [2] (setting [8]), 53%; in assay [2] (at 50.0 µM), 86.1% (active). In addition, the growth inhibition in assay [3] (setting [7]) was -2%; in assay [3] (setting [8]), 67%; in assay [3] (at 50.0 µM), 56.5%; in assay [4] (setting [7]) it was -7%; in assay [4] (setting [8]), 49%; in assay [4] (at 50.0 µM), 80.4% (active). Further, the growth inhibition is 6% in assay [5] (setting [7]); 71% (active) in assay [5] (setting [8]); 88% (active) in assay [5] (at 50.0 µM); -3% in assay [6] (setting [7]); 62% in assay [6] (setting [8]); 93.3% (active) in assay [6] (at 50.0 µM).
For `CCC(C)(C)c1cc(Br)c(NS(=O)(=O)c2ccc(NC(C)=O)cc2)c(Br)c1`, the growth inhibition in assay [1] (setting [7]) is 5%; in assay [1] (setting [8]), 80% (active); in assay [1] (at 50.0 µM), -6.75%; in assay [2] (setting [7]) it was 13%; in assay [2] (setting [8]), 65%; in assay [2] (at 50.0 µM), 8.05%. Also, the growth inhibition in assay [3] (setting [7]) is -9%; in assay [3] (setting [8]) it was 35%; in assay [3] (at 50.0 µM), -0.45%; in assay [4] (setting [7]) it was 9%; in assay [4] (setting [8]) it was 78% (active); in assay [4] (at 50.0 µM) it was 6.85%. For the same compound, the growth inhibition was -3% in assay [5] (setting [7]); 62% in assay [5] (setting [8]); 6.5% in assay [5] (at 50.0 µM); 8% in assay [6] (setting [7]); 42% in assay [6] (setting [8]); 20.5% in assay [6] (at 50.0 µM).
Consider `CC(C)c1ccc2c(c1)CCC1C(C)(C(=O)O)CCCC21C` (configuration not stated), for which the growth inhibition in assay [1] (setting [7]) was 11%; in assay [1] (setting [8]) it was 97% (active); in assay [1] (at 50.0 µM), 95.1% (active); in assay [2] (setting [7]), 8%; in assay [2] (setting [8]) it was 97% (active); in assay [2] (at 50.0 µM) it was 98.3% (active). The growth inhibition in assay [3] (setting [7]) was 16%; in assay [3] (setting [8]), -15%; in assay [3] (at 50.0 µM), 98% (active); in assay [4] (setting [7]) it was 8%; in assay [4] (setting [8]), 98% (active); in assay [4] (at 50.0 µM), 96.9% (active). For the same compound, the growth inhibition was -9% in assay [5] (setting [7]); 97% (active) in assay [5] (setting [8]); 97.8% (active) in assay [5] (at 50.0 µM); 16% in assay [6] (setting [7]); 97% (active) in assay [6] (setting [8]); 97.5% (active) in assay [6] (at 50.0 µM).
For the compound `COc1ccccc1CN1CCCN(Cc2ccccc2OC)C1c1cc(Cl)cc(Cl)c1O`, the growth inhibition was 16% in assay [1] (setting [7]); 93% (active) in assay [1] (setting [8]); 69.2% in assay [1] (at 50.0 µM); 11% in assay [2] (setting [7]); 100% (active) in assay [2] (setting [8]); 15.3% in assay [2] (at 50.0 µM). The growth inhibition is 19% in assay [3] (setting [7]); 99% (active) in assay [3] (setting [8]); 97.5% (active) in assay [3] (at 50.0 µM); -2% in assay [4] (setting [7]); 97% (active) in assay [4] (setting [8]); 6.2% in assay [4] (at 50.0 µM). Moreover, the growth inhibition in assay [5] (setting [7]) is 4%; in assay [5] (setting [8]), 98% (active); in assay [5] (at 50.0 µM), 9.3%; in assay [6] (setting [7]) it was 52%; in assay [6] (setting [8]) it was 99% (active); in assay [6] (at 50.0 µM), 78.6% (active).
